Screening results deposited in PubChem by several laboratories.
Compounds with a hit are over-represented: about 4% of the library has one in this group of screens.
ADAM17 inh: ADAM17 inhibitors, primary screen, biochemical, QFRET; recombinant ADAM17, EDANS/DABCYL FRET peptide cleavage; actives 0.83% (n = 370,000); inhibition, % at 6.95 µM; Disintegrin and metalloproteinase domain-containing protein 17 (Homo sapiens), P78536;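 active means inhibition above the mean of compounds lying between control limits plus 3 SD, set per campaign, cut at about 8.5% in these data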;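 further: 0% = DMSO-only wells as the low control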
Target sequence (P78536 215-824 limits assumed): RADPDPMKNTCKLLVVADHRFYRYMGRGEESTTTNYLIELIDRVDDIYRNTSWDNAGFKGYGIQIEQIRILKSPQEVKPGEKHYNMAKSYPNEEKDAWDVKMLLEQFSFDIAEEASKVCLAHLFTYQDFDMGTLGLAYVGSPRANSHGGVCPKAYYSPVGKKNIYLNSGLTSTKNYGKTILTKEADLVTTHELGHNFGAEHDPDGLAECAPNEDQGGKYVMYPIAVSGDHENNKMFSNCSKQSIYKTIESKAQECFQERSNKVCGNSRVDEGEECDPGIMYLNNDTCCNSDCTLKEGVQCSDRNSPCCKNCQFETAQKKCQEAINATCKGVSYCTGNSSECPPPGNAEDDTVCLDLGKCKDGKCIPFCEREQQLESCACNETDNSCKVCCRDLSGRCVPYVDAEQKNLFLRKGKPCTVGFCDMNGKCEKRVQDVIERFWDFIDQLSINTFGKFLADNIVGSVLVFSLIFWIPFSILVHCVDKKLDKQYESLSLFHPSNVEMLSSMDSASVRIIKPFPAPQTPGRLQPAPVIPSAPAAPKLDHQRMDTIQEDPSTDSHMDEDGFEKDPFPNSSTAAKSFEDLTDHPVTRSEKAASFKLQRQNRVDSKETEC
aDG glyco up: activators of alpha-DG glycosylation, primary screen, uHTS, Pro5-aDG cells, AlphaScreen; alpha-DG glycosylation AlphaScreen (IIH6); 0% Pro5, 100% B10-LARGE cell signal; activation, % at 10 µM; actives 0.22% (n = 360,000);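 active means activation of at least 8% versus controls, or a plate z-score of at least 8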;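 further: Pro5 are CHO cells carrying HIG-tagged alpha-DG that lacks glycosylation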
GRIN3A LBD mod: binders of NR3A ligand-binding domain, primary screen, biophysical, differential scanning fluorimetry, uHTS; Glutamate receptor ionotropic, NMDA 3A (GRIN3A) ligand-binding domain; NR3A LBD differential scanning fluorimetry, Tm shift; 0% = protein alone, 100% = glycine-bound protein; Tm shift relative to glycine control, % at 25 µM; actives 2.5% (n = 340,000);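 active means melting temperature shift of at least 10% of the positive control shift, at one fixed dose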
ADAM10 inh: human ADAM10 inhibitors, primary screen, biochemical, QFRET, HTS | inhibition, % at 7 µM | actives 0.62% (n = 370,000) | recombinant ADAM10, EDANS/DABCYL FRET peptide cleavage, 3 h | AID 720582, 2013 | Disintegrin and metalloproteinase domain-containing protein 10 (Homo sapiens), O14672;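 active means inhibition above a per-campaign cutoff equal to the mean of compounds falling between control-based bounds plus 3 SD, cut at about 20% in these data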;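 further: 0% = DMSO wells while the 100% control is not disclosed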
FAS-TE inh: FAS thioesterase domain inhibitors, primary screen, biochemical, fluorescence intensity, uHTS; Fatty acid synthase (Homo sapiens), P49327; recombinant FAS-TE, OMFH fluorogenic substrate, fluorescence endpoint; inhibition, % at 15 µM; actives 0.67% (n = 360,000); AID 602261, 2012;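 active means compounds whose normalised, plate-corrected inhibition of enzyme fluorescence in the single-dose primary screen is 50% or more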;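 further: 0% = DMSO with enzyme and 100% = substrate without enzyme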
Numbers without * were called inactive; x = not tested or not shown.

SMILES | ADAM17 inh | aDG glyco up | GRIN3A LBD mod | ADAM10 inh | FAS-TE inh
O=C(CNC(=O)c1ccc(Br)cc1)N/N=C/c1cccnc1 | 1 | 0 | 1 | 5 | -2
Cc1ccnc2nc(C(=O)NCc3ccccc3)nn12 | -1 | 0 | -1 | -6 | 0
C=CC1(C)CN(Cc2ccco2)S(=O)(=O)c2c(F)cccc2O1 (configuration not stated) | -6 | 0 | 0 | -8 | 1
Nc1cc(-c2ccncc2)c[nH]c1=O | -21 | 0 | 13* | -52 | -3
O=C(Cc1ccc(Cl)cc1Cl)Nc1cccc(S(=O)(=O)Nc2ccccc2F)c1 | 5 | 0 | 26* | -3 | -7
NC(=O)c1ccc(NC(=O)COC(=O)c2cc([N+](=O)[O-])ccc2N2CCOCC2)cc1 | 0 | 0 | 3 | -4 | 36
O=C(CN1C(=O)c2ccccc2C1=O)N1CCN(C2c3ccccc3-c3ccccc32)CC1 | 3 | 0 | -7 | 3 | 56*
CC[C@]12c3[nH]c4ccc(Cl)cc4c3CCN1C(=O)[C@@H](CC(=O)NCC13CC4CC(CC(C4)C1)C3)C[C@@H]2C(=O)N1CCN(C(=O)c2ccco2)CC1 | 5 | 0 | 2 | 35* | 15
CCOc1ccc(/C=N/NC(=O)c2cccc3ccccc23)c(OCC)c1 | -6 | 0 | -1 | -8 | 4
CCOC(=O)CN(C(=O)CSc1nnc(CNc2ccc(C)cc2C)n1CC)c1ccccc1 | -2 | 0 | -3 | 0 | -2
Cn1cnc([N+](=O)[O-])c1S(=O)(=O)Oc1cccc2ccccc12 | 4 | 0 | -1 | 2 | 66*
COc1ccc(C(CC(=O)O)c2ccc3c(c2)OCO3)cc1 (configuration not stated) | -6 | 0 | 0 | -7 | -6
O=C(COc1ccc2c(c1)OCO2)Nc1ccc2c(c1)oc1ccccc12 | 2 | 3 | 5 | 7 | 2
CCCc1c(C(=O)N/N=C/c2ccc(OCc3ccccc3)c(OC)c2)nnn1-c1nonc1N | -2 | 1 | 12* | -4 | 21
CC(=O)Nc1ccc(NC(=O)c2ccc(-c3c(C)noc3C)c3ccoc23)cc1 | 1 | 0 | x | 2 | -3
Cc1ccc(S(=O)(=O)N2CCN(CC(=O)N/N=C/c3ccc(C)o3)CC2)cc1 | 2 | 0 | 32* | 11 | -5
O=C(NC(=S)Nc1nc(-c2ccccc2)cs1)c1cccnc1 | 0 | 0 | -24 | 5 | 2
Cc1cc(C)cc(NS(=O)(=O)c2ccc(NC(=S)NC(=O)c3cccs3)cc2)c1 | 6 | 1 | 24* | 8 | 28
COc1ccc(CNC(=O)CN2C(=O)COc3ccc(S(=O)(=O)N4CCC(C)CC4)cc32)cc1 | 0 | 0 | 45* | 3 | 23
COC(=O)C1=C(C)N(CCCC(=O)O)C(=O)NC1c1cc2c(cc1[N+](=O)[O-])OCO2 (configuration not stated) | -26 | 0 | 1 | -86 | -8
CCOc1ccc(-c2ccc(/C=C3/C(=N)N4C=CSC4=NC3=O)o2)c([N+](=O)[O-])c1 | -4 | 0 | 14* | -19 | -8
CC(=O)Nc1nc2c(ccc3ccccc32)s1 | -1 | 0 | -1 | -6 | -6
O=C(COc1ccccc1F)Nc1cc(S(=O)(=O)Nc2cccc(Cl)c2)ccc1O | 4 | 0 | 27* | -11 | 2
CCCc1[nH]nc2c1C(c1cccnc1)C(C#N)=C(N)O2 (configuration not stated) | 2 | 0 | 0 | -3 | -5
Cc1cc(N2CCOCC2)c2c(N)cc(C)c(C)c2n1 | -4 | 0 | 3 | 4 | -4
SMILES | ADAM17 inh | aDG glyco up | GRIN3A LBD mod | ADAM10 inh | FAS-TE inh
COc1ccc2oc(C(=O)OCC(=O)NCc3ccccc3OC)c(C)c2c1 | -10 | 0 | 1 | -31 | -1
O=C(c1ccc(CS(=O)(=O)c2ccc(Br)cc2)o1)N1CCCCCC1 | 0 | 0 | 0 | -1 | 0
COc1cc2nc(Nc3ccc(C)c(Cl)c3)nc(N)c2cc1OC | -24 | 0 | 28* | -42 | 2
CC(Sc1nnc(-c2ccco2)n1C)C(=O)Nc1nccs1 (configuration not stated) | 2 | 0 | 21* | -1 | -10
O=C(NCc1ccccc1)c1onc(CSc2ccc(Cl)cc2)c1C(=O)NCC1CC1 | 1 | 0 | -6 | 12 | 20
N#C/C(=N\Nc1ccc(S(=O)(=O)N2CCc3ccccc32)cc1)C(N)=S | 5 | -1 | 23* | 10 | 13
COc1cc(-c2nc(-c3ccc(NC(=O)c4ccc(Br)o4)cc3)no2)cc(OC)c1OC | -4 | 0 | 21* | -7 | 24
Cc1ccc(N=CC=C2OC(C)(C)C(C)(C)O2)c(C)c1 | -31 | 0 | 15* | -81 | -3
N#CCCN(C(=O)COC(=O)CCc1nc2ccccc2c(=O)[nH]1)c1ccccc1F | 0 | 0 | 13* | -5 | -3
O=C(Nc1ccc(Cl)cn1)c1cc2c(s1)-c1ccccc1OC2 | -101 | 0 | 15* | -395 | 4
Nc1nc(NC(=O)c2ccc(F)cc2)ns1 | -5 | 0 | 0 | -4 | -15
C/C(=N\NC(=O)c1ccccc1-n1cccc1)c1ccccn1 | 3 | 0 | x | -18 | 0
Cc1cccc(OCC(O)CN2CCc3ccccc3C2)c1 (configuration not stated) | -1 | 1 | 0 | -6 | 0
COc1cccc(-c2csc(N3CCN(C(=S)Nc4ccccc4)CC3)n2)c1 | 5 | 0 | 4 | 5 | 17
CC(C)C[C@H](NC(=O)N1CCN(c2ccccc2)CC1)C(=O)O | -3 | 0 | -1 | -3 | -11
COc1ccc(C(C2C(=O)CC(C)(C)CC2=O)C2C(=O)CC(C)(C)CC2=O)cc1COCC(F)(F)F | -4 | 0 | 13* | -4 | -7
O=C(CSc1ccc(Cl)cc1)OCc1nnc(-c2ccccc2)o1 | -3 | 0 | 19* | -2 | -1
CCOc1ccc(NC(=O)c2cn(-c3ccc(OCC)cc3)c(=O)c3cc(OC)c(OC)cc23)cc1 | -2 | 1 | -1 | -7 | 11
O=C(Nc1nc2ccc(SC(F)F)cc2s1)c1ccc(NS(=O)(=O)c2ccc(F)c(F)c2)cc1 | -42 | 0 | 47* | -147 | 33
Cc1ccc(S(=O)(=O)N2CC(O)CC2C(=O)OCC(=O)c2ccccc2Cl)cc1C (configuration not stated) | -3 | 0 | 25* | -4 | 5
CCCn1c(=N)n(CC(=O)c2ccc([N+](=O)[O-])cc2)c2ccccc21 | -2 | 1 | -7 | -4 | -4
